Measurements published in PubChem BioAssay (NCATS).
Results filed as inconclusive are left out. The source made the active and inactive calls. Calls follow the shape of the dose curve; as a rule, active = well fitted inhibition curve with a large enough effect; inconclusive = small, poorly fitted or top-dose-only effect; inactive = flat fitted curve, though single readings scatter.

Columns and labels:
Experiment in all cases: Cytotoxic Profiling of Annotated Libraries Using Quantitative High-Throughput Screening (AID 1296008); also: nearly all actives have a fitted effect of over 60% in size
Details in all cases: Five cell lines viability, CellTiter-Glo ATP luminescence, 48-72 h; max response: stronger effect = lower value
CRL-7250 = normal cell line; test system: CRL-7250
Procedure, shortened: (§1)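 Compounds were pin-transferred onto cells and incubated 48 or 72 hr at 37 degree Celsius, 95% humidity. CellTiter-Glo was added, plates sat 10 min at room temperature, then ATP-coupled luminescence was imaged as the viability read-out.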

HEK293 = test system: HEK293
Procedure, shortened: as §1

HaCat = test system: HaCat
Procedure, shortened: as §1

KB-3-1 = test system: KB-3-1
Procedure, shortened: as §1

NIH3T3 = test system: NIH3T3
Procedure, shortened: as §1

Measured: max response
% is scaled to controls: 0 for no effect and ±100 for the full control effect.

CCC(C)C(=O)O[C@H]1[C@@H](O[C@H]2O[C@H](CO)[C@@H](O)[C@H](O)[C@H]2O)O[C@H](CO)[C@@H](O)[C@@H]1O (stereo not given in full)
inactive: CRL-7250 -1.24% | HEK293 -6.33% | HaCat | KB-3-1 -0.199% | NIH3T3 2.16%

O=C(O)CCc1cccc(O)c1O[C@@H]1O[C@H](CO)[C@@H](O)[C@H](O)[C@H]1O
inactive: CRL-7250 3.73% | HEK293 -3.2% | HaCat | KB-3-1 8.15% | NIH3T3

C=CC(C)(CC/C=C(\C)C(=O)OC)OC1OC(COC(=O)CC(C)(O)CC(=O)O)C(O)C(O)C1O (stereo not given)
inactive: CRL-7250 -11.6% | HEK293 | HaCat 3.32% | KB-3-1 1.2% | NIH3T3 -0.702%

CC(=O)OC12CC(C)C(O)C1/C=C(/COC1OC(CO)C(O)C(O)C1O)CCC1C(/C=C(\C)C2=O)C1(C)C (stereo not given)
inactive: CRL-7250 -1.86% | HEK293 -3.67% | HaCat | KB-3-1 | NIH3T3

OC[C@@]1(O)CO[C@H](OC[C@H]2O[C@@H](OCCc3ccccc3)[C@H](O)[C@@H](O)[C@@H]2O)[C@@H]1O
inactive: CRL-7250 -3.48% | HEK293 -5.84% | HaCat | KB-3-1 -0.728% | NIH3T3 5%

C=C1CCc2occ(C)c2[C@H]2[C@H]1[C@@]13O[C@@]1(C[C@@H](C)[C@H]3OC(C)=O)[C@H]1O[C@@]21C
inactive: CRL-7250 2.94% | HEK293 | HaCat -22% | KB-3-1 | NIH3T3 -1.13%

CCCN1CCC[C@@H](c2cccc(S(C)(=O)=O)c2)C1
inactive: CRL-7250 -1.62% | HEK293 -20.6% | HaCat -5% | KB-3-1 -6.47% | NIH3T3
